Records with an inconclusive call do not appear. Active and inactive are the calls of the source. The call rests on the fitted dose curve; in most records, active means well fitted inhibition curve with a large enough effect; inconclusive means small, poorly fitted or top-dose-only effect; inactive means flat fitted curve, though single readings scatter.
On the % scale 0 is the no-effect control and ±100 the full control effect; potency means the concentration at half of the fitted maximal effect.

This experiment in a line: P-glycoprotein substrates identified in KB-8-5-11 adenocarcinoma cell line, qHTS therapeutic library screen (AID 1346987). Further: nearly all actives have a fitted effect of over 65% in size. Conditions: KB-8-5-11 (P-gp overexpressing) viability, CellTiter-Glo, 72 h; series mostly up to 44.5 µM; activity change, negative = cytotoxicity: at the top concentration. Summed up:
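Compounds are pinned in dose-response onto KB-8-5-11 cells (500 cells/well, colchicine-free medium) and left 72 h at 37 degree C. CellTiter-Glo luminescence then yields AC50 values.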
`C#CCOc1ccc2c(C)cc(=O)oc2c1`: the “activity change, negative = cytotoxicity” value was 5.3% (inactive).
With `COc1cc(-c2cccc(O)c2)cc2c1OCO2`, the call was inactive.
As to `CC(=O)c1c(O)cc2cccc3c2c1CC(C)(O)O3` (centres undefined), the “activity change, negative = cytotoxicity” value is 3.9% (inactive).
As for `CC12CCC3C(C)(C)C(O)CCC3(C)C1Cc1c(oc(C(=O)O)cc1=O)O2` (centres undefined), the “activity change, negative = cytotoxicity” value is 3.19% (inactive).
As to `CC1(C)CCC(C)(C)c2cc([C@@H](O)C(=O)Nc3ccc(C(=O)O)cc3F)ccc21`, the compound was called inactive.
Same read-out and setting: as for `CC1[C@@H](O)[C@@H](O)C2[C@]3(C)C(C[C@H]4OC(=O)[C@H](O)[C@]1(O)[C@@]24C)C(C)(O)C[C@H](O)[C@H]3O` (some centres undefined), the entry is “inactive [at 17.3 µM]”.
On the same count and under the same terms, as for `COc1cc(C(O)C(CO)Oc2ccc(CCCO[C@@H]3O[C@@H](C)[C@H](O)[C@@H](O)[C@H]3O)cc2OC)ccc1O` (some centres undefined), the entry is “inactive [at 17.3 µM]”.
On to `CCC(C)C(=O)O[C@@H]1[C@@H](O)[C@@H](O[C@H]2O[C@H](CO)[C@@H](O)[C@H](O)[C@H]2O)O[C@H](CO)[C@H]1O` (some centres undefined), for which the “activity change, negative = cytotoxicity” value was 4.43% [at 17.3 µM] (inactive).
On to `CC1(C)CCCC2(C)C3=C(C(=O)OC3O)C(O)CC12` (centres undefined), for which the call was inactive.
For `CC(C)c1nc(N(C)S(C)(=O)=O)nc(-c2ccc(F)cc2)c1/C=C/[C@@H](O)C[C@@H](O)CC(=O)O`, the “activity change, negative = cytotoxicity” value is 1.75% (inactive).
Consider `CC1CCC2C(C(=O)O)=CC3C(O)C(C)(C)CC123` (centres undefined), for which the compound was called inactive.
Regarding `CCNC(=O)[C@@H]1CCCN1C(=O)[C@H](CCCN=C(N)N)NC(=O)[C@H](CC(C)C)NC(=O)[C@@H](Cc1c[nH]c2ccccc12)NC(=O)[C@H](Cc1ccc(O)cc1)NC(=O)[C@H](CO)NC(=O)[C@H](Cc1c[nH]c2ccccc12)NC(=O)[C@H](Cc1cnc[nH]1)NC(=O)[C@@H]1CCC(=O)N1`, the Potency is 8.2 µM (active).
Take `O=C1CC(c2ccc([N+](=O)[O-])cc2)=NN1c1ccccc1`: the “activity change, negative = cytotoxicity” value is 7.46% (inactive).
`C=C(C)[C@@H]1CC[C@](C)(O)[C@@H](OC(=O)c2ccccc2)C1`: the “activity change, negative = cytotoxicity” value is -8.95% (inactive).
As to `C=CC(C)(C)C1(CC2NC(=O)C3CCCN3C2=O)C(=O)Nc2cc3c(cc21)C=CC(C)(C)O3` (centres undefined), the “activity change, negative = cytotoxicity” value is 8.45% [at 17.3 µM] (inactive).
As to `C[C@@H](Nc1cc(NS(=O)(=O)N2CCC2)nc(SCc2cccc(F)c2F)n1)[C@@H](O)CO`, the call was inactive.
Regarding `C[C@@H]1CC[C@]2(C(=O)O[C@@H]3O[C@H](CO)[C@@H](O)[C@H](O)[C@H]3O)CC[C@]3(C)C(=CCC4[C@@]5(C)C[C@@H](O)[C@H](O)C(C)(C)C5CC[C@]43C)C2[C@]1(C)O` (some centres undefined), the “activity change, negative = cytotoxicity” value is 1.39% [at 17.3 µM] (inactive).
For the compound `CC1(C)O[C@]23C[C@H]1C[C@H](OC(=O)c1ccoc1)[C@]2(C)[C@@H](OC(=O)c1ccoc1)CCC3(C)O` (some centres undefined), the “activity change, negative = cytotoxicity” value is 1.91% [at 17.3 µM] (inactive).
Consider `COC(=O)C1(Cc2ccc(O)cc2)OC(=O)C(OC)=C1c1ccc(O)cc1` (centres undefined), for which the result was inactive.
As to `CC1=C2[C@@H]([C@H](C)CC[C@H]2/C=C(\C)C(=O)O)[C@H](O)C1`, the “activity change, negative = cytotoxicity” value was 9.08% (inactive).
The same measure, in the same setting: the figure for `C=C1CC2C3(C)C(OC(C)=O)CC(=O)OC(C)(C)C3C(O)C(OC(C)=O)C2(C)C2C(=O)OC(C)C(=O)C12C` (centres undefined) is 4.84% [at 17.3 µM] (inactive).
Take `C[C@]1(OC(=O)/C=C/c2ccccc2)C[C@H](O)[C@]2(O)C=CO[C@@H](O[C@@H]3O[C@H](CO)[C@@H](O)[C@H](O)[C@H]3O)C12` (some centres undefined): the “outcome” value is “inactive [at 17.3 µM]”.
Turning to `CN1C(=O)c2ccccc2NC(=O)[C@]12O[C@@H]2c1cccc(O)c1`, the “activity change, negative = cytotoxicity” value is 8.4% (inactive).
For `C[C@@H]1O[C@@H](O[C@H]2[C@H](O[C@H]3[C@H](O[C@H]4CC[C@@]5(C=O)C(CC[C@]6(C)C5CC=C5C7CC(C)(C)C[C@@H](O)[C@]7(C)CC[C@]56C)C4(C)C)O[C@H](C(=O)O)[C@@H](O)[C@@H]3O)OC[C@@H](O)[C@@H]2O)[C@H](O)[C@H](O)[C@H]1O` (some centres undefined), the activity change, negative = cytotoxicity was 5.8% [at 9.29 µM] (inactive).
For the compound `COc1cc(/C=C/CO)ccc1O[C@@H]1O[C@H](CO)[C@@H](O)[C@H](O)[C@H]1O`, the “activity change, negative = cytotoxicity” value was 9.81% (inactive).
Turning to `C=C1CC[C@@H]2[C@](C)(CO[C@@H]3O[C@H](CO)[C@@H](O)[C@H](O)[C@H]3O)CCC[C@@]2(C)[C@@H]1CCC1=CCOC1=O`, the “outcome” value was “inactive [at 17.3 µM]”.
With `CC(=O)OC1C(O)C(C)=C(CCC(C)CC(=O)O)C2(C)CCCC(C)(C)C12` (centres undefined), the “activity change, negative = cytotoxicity” value is 7.18% (inactive).
As for `C[C@@H]1C(=O)O[C@H]2CC34[C@H]5C[C@@H](C(C)(C)C)C36[C@@H](OC(=O)[C@@H]6O)O[C@@]4(C(=O)O5)[C@]21O` (some centres undefined), the “outcome” value is “inactive [at 17.3 µM]”.
Still for that read-out and setting: as for `Cc1nn(C)c(COc2ccc(N3CCN(S(=O)(=O)N(C)C)CC3)cc2)c1-c1cccc2c(CCCOc3cccc4ccccc34)c(C(=O)O)n(CCN3CCOCC3)c12`, the entry is “inactive”; as for `O=C(/C=C/c1ccccc1)OCC1=CC[C@@H]2C(C(=O)O)=CO[C@@H](O[C@@H]3O[C@H](CO)[C@@H](O)[C@H](O)[C@H]3O)[C@H]12`, “inactive [at 17.3 µM]”.
For `O=C(O)CCC(=O)C(=O)O`, the “activity change, negative = cytotoxicity” value was 7.84% (inactive).
On the same count and under the same terms, as for `COc1cc(C2Oc3c(OC)cc(/C=C/C(=O)OC[C@H]4O[C@@H](OC(C)(C)C(=O)O)[C@H](O)[C@@H](O)[C@@H]4O)cc3C2CO)ccc1O` (some centres undefined), the figure is 5.69% [at 17.3 µM] (inactive).
As to `O=C(O[C@@H]1O[C@H](CO)[C@@H](O)[C@H](O)[C@H]1O)c1c(O)cc(O)cc1/C=C/c1ccccc1`, the “outcome” value is “inactive [at 17.3 µM]”.
Consider `C[C@@H]1O[C@@H](O[C@H]2[C@H](OC(=O)[C@]34CCC(C)(C)C[C@H]3C3=CCC5[C@@]6(C)C[C@H](O)[C@H](O[C@@H]7O[C@H](CO[C@@H]8OC[C@H](O)[C@H](O)[C@H]8O)[C@@H](O)[C@H](O)[C@H]7O)C(C)(C)C6CC[C@@]5(C)[C@]3(C)C[C@H]4O)OC[C@@H](O)[C@@H]2O)[C@H](O)[C@H](O[C@@H]2OC[C@](O)(CO)[C@H]2O)[C@H]1O[C@@H]1OC[C@H](O)[C@H](O[C@@H]2OC[C@@H](O)[C@H](O)[C@H]2O)[C@H]1O` (some centres undefined), for which the activity change, negative = cytotoxicity was 7.52% [at 9.29 µM] (inactive).
In the case of `CC1=CC(=O)CC(C)(C)C1(O)CCC(C)O` (centres undefined), the compound was classed as inactive.
As to `Nc1ccn([C@@H]2C(F)=C(CO)[C@@H](O)[C@H]2O)c(=O)n1`, the Potency was 10.3 µM (active).
`CO[C@@H]1CC[C@H](OC[C@]2(COC(=O)c3ccc(C)[nH]3)[C@H](OC(C)=O)CC[C@@]3(C)[C@@H]4CC=C(C)[C@@H](C5=C(O)C(=O)OC5O)[C@]4(C)CC[C@@H]32)O[C@H]1C` (some centres undefined): the “activity change, negative = cytotoxicity” value was 6.48% [at 17.3 µM] (inactive).
The same measure, in the same setting: as for `CCC[C@@H]1C[C@@H](C(=O)N[C@H](C(C)Cl)[C@H]2O[C@H](SC)[C@H](O)[C@@H](O)[C@H]2O)N(C)C1` (some centres undefined), the figure is 0.539% (inactive); as for `CC1(CCC(=O)O)C(=O)C=CC23CC4CC(OC4(C)C2O)C13` (centres undefined), 8.84% (inactive).
